High-throughput results (PubChem)
This is a sample that favours compounds with a hit; in the whole collection about 8.7% have one here.
JMJD2A Tudor: inhibitors of human JMJD2A Tudor domain; AlphaScreen JMJD2A-Tudor / H3K4me3 peptide binding; Potency, µM (doses to about 114 µM), for the others: at the top dose activity change, negative = inhibition, usual class: inhibitors; 390,000 tested, 4.4% active; further: on the % scale 0 is the no-effect control and ±100 the full control effect; nearly all actives have a fitted effect of over 50% in size
Sfp inh: inhibitors of Bacillus subtilis Sfp phosphopantetheinyl transferase; 310,000 tested, 3.5% active; Biochemical Sfp PPTase activity, qHTS; AID 1490; Q9F4F7; Potency, µM, for the others: largest response in the series, negative = inhibition, most hits filed as inhibitors;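 further: the enzyme is Sfp with the accession as filed and its product quenches rhodamine fluorescence; 0% = enzyme reaction without inhibitor and -100% = no enzyme wells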
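With Hepes-Na pH 7.6 buffer containing 10 mM MgCl2, Sfp (15 nM) modified BHQ-2-YbbR (12.5 uM) using rhodamine-CoA (5 uM). Two reads 30 minutes apart at 525/598 nm yielded each well's rate.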
HP1b chromo inh: blocks HP1-beta chromodomain binding to methylated histone tails; AlphaScreen HP1-beta / biotin-H3K9me3 peptide binding; Potency, µM (titrated, usually from 114 µM), without a hit: at the highest dose activity change, negative = inhibition, usual class: inhibitors; 390,000 tested, 0.56% active; further: nearly all actives have a fitted effect of over 70% in size
Target sequence (P83916 whole entry, looked up): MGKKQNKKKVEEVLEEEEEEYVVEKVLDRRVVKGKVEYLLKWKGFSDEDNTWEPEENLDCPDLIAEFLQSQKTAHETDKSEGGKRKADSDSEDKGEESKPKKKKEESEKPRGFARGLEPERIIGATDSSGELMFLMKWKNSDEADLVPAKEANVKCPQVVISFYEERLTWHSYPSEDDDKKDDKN
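Compound inhibition of the preformed complex between 50 nM HP1-beta and 50 nM biotinylated H3K9me3 peptide was read by AlphaScreen. Buffer was PBS pH 7.4 with 0.01% Tween-20. Incubations ran 30 min at room temperature, with 10 ug/mL donor/acceptor beads.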
BAZ2B inh: inhibitors of human BAZ2B bromodomain. Q9UIF8. AlphaScreen BAZ2B-H3K14Ac peptide displacement. Potency, µM (doses to about 114 µM), without a hit: top-dose activity change, negative = inhibition, most hits filed as inhibitors. 360,000 tested, 4.4% active; further: on the % scale 0 is the no-effect control and ±100 the full control effect; nearly all actives have a fitted effect of over 60% in size
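AlphaScreen luminescence quantifies BAZ2B engagement of H3K14Ac peptide; the protein and biotinylated peptide are both at 50 nM final, buffer PBS pH 7.4 with 0.01% Tween-20, all steps at room temperature.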
G9a inh: inhibitors of human histone lysine methyltransferase G9a. G9a H3K9 monomethylation, AlphaScreen, 2 h. Q96KQ7. 350,000 tested, 8.8% active. AID 504332. Potency, µM (titrated, usually from 102 µM), for the others: at the top dose activity, negative = inhibition, actives largely listed as inhibitors; further: on the % scale 0 is the no-effect control and ±100 the full control effect; nearly all actives have a fitted effect of over 75% in size
Target sequence (Q96KQ7 913-1193 limits assumed): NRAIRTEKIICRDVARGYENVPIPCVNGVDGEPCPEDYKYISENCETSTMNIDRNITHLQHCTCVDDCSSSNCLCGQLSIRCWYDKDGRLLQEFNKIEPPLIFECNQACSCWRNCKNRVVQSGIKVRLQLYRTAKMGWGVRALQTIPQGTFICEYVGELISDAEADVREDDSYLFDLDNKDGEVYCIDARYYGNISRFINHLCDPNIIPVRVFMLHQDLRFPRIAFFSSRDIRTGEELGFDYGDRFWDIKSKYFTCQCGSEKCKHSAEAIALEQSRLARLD
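Using a bead-based AlphaScreen, monomethylated H3K9 product from 2 h room-temperature reactions (G9a 20 nM, peptide 500 nM, SAM 20 uM) was detected with 0.5 ug/mL rabbit anti-H3K9me1 antibody.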
12-LOX inh: blocks human arachidonate 12S-lipoxygenase | P18054 | purified 12hLO, xylenol orange hydroperoxide absorbance | Potency, µM (titrated, usually from 108 µM), for inactives: at the top dose activity change, negative = inhibition, hits mostly inhibitors | 580,000 tested, 1.1% active; further: on the % scale 0 is the no-effect control and ±100 the full control effect
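Purified human 12hLO (150 nM final) in 25 mM Hepes, 0.01% Triton X-100, pH 7.0 was preincubated 15 min at room temperature with compound. Then 40 uM arachidonic acid was added, 30 min. Hydroperoxide was read by Fe-XO absorbance ratio 573/405 nm.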
Active calls of the source: *; ? = inconclusive; / = not tested or not shown; ! = a repeat was not active; [ ] = dose if it differs, or a comment. The call rests on the fitted dose curve; in most records, active means well fitted curve in the direction sought with a large enough effect; inconclusive means small, poorly fitted or top-dose-only effect, or another doubt; inactive means no such curve, though single readings can be large; an effect the other way counts as inactive or inconclusive. Potency means the concentration at half of the fitted maximal effect.

SMILES	JMJD2A Tudor	Sfp inh	HP1b chromo inh	BAZ2B inh	G9a inh	12-LOX inh
O=C(CC(=O)c1ccccc1O)c1ccc(F)cc1	-20%	-16%	29%	?	2%	6%
O=C(c1ccccc1)c1ccc(OCC(O)CNCc2ccc(F)cc2)cc1 (centres undefined)	5µM*	-13%	-10%	35µM*	5µM*	?
CN1CCN(c2cc(=O)c3ccnc(-c4cccc(F)c4)c3o2)CC1	/	/	/	/	/	0%[176 µM]
O=C(CCc1ncc(-c2c(F)cccc2F)o1)Nc1ccccc1F	/	/	/	/	/	-1%
O=C(NC1CCCC(C(F)(F)F)C1)C1CCCCC1 (centres undefined)	/	/	/	/	/	4%
COc1ccc(/C=C(\C#N)C(=O)Nc2ccccc2C(=O)O)cc1OC(=O)c1ccccc1Cl	/	/	/	/	/	40µM*
Cc1cc(-c2ccc(C)c(S(=O)(=O)NCCCN3CCN(c4ccccc4F)CC3)c2)on1	-30%	-3%	13%[57 µM]	-34%	0%	-10%
CCn1c(C(C)NC(=O)c2cccs2)n[nH]c1=S (centres undefined)	7.1µM*	-12%	9%	-5%	13µM*	10%
Oc1ccc(N=Nc2ccc(Br)cc2)c(O)c1	-34%	-8%	-9%	25µM*	?	-18%
COCCN(C(=O)C1CCC1)c1nnc(-c2cccnc2)s1	-6%	5%	55%	-20%	1%[59 µM]	59%
CCC1CCN(CC2(O)CCCN(Cc3cc(OC)ccc3F)C2=O)CC1 (centres undefined)	/	/	/	/	/	53%
CCCCn1c(N)c(N(CCOC)C(=O)c2cc(-c3ccc(C)cc3)nc3ccccc23)c(=O)[nH]c1=O	-4%	/	35%	6%	-18%[0.501 µM]	-13%
CCOc1ccccc1CN1C[C@@H](CO)[C@H](C2CCN(C(C)=O)CC2)C1	/	/	/	/	/	63%
Cc1oc(-c2ccccc2)nc1C(=O)Nc1ccccc1Cc1ccccc1	/	/	/	/	/	7%
CCCS(=O)(=O)N1CCC2(CC1)CC1C(=O)NCCN1C2 (centres undefined)	/	/	/	/	/	49%
COc1ccccc1NC(=O)c1csc2c1CCC(C)C2 (centres undefined)	87%	?	129%	-26%	?	-10%
CC(=O)NC1(C)CCN(Cc2cccc(-c3ccccc3)c2)C1 (centres undefined)	/	/	/	/	/	-17%[176 µM]
O=C(c1ccc(N2CCC(O)CC2)nc1)N1CCC(Oc2cccnc2)CC1	/	/	/	/	/	3%
C=CCn1c(O)c(N=NC(=O)CNC(=O)/C=C/c2ccco2)c2ccccc21	?	?	-11%	?	50µM*	?
CN(CC(=O)Nc1ccccc1Cl)C(=O)c1cccc(-n2cccc2)c1	-30%	/	-9%	?	-4%[12.7 µM]	-1%
COc1ccc(C2CC(c3ccc(Br)cc3)=NN2C(=S)Nc2ccccc2)cc1 (centres undefined)	-29%	-8%	-22%	?	2µM*	-18%
CCOC(=O)c1sc(NC(=O)Nc2ccccc2)cc1C	-21%[57.1 µM]	35µM*	37%	-29%	?	?
COc1cc2c(cc1OC)C(c1cc(OC)c(OC)cc1[N+](=O)[O-])N(C(C)=O)CC2 (centres undefined)	-4%	-4%	35%	-2%	71µM*	7%
COCCn1c(=S)[nH]c2cc(C(=O)N3CCc4ccccc43)ccc2c1=O	-31%	-6%	19%	6%	?	0%
CCN1CCN(Cc2ccc(OCc3ccccc3)c(OC)c2)CC1	-27%	11%	22%	-1%	?	?
SMILES	JMJD2A Tudor	Sfp inh	HP1b chromo inh	BAZ2B inh	G9a inh	12-LOX inh
O=C1NC2(CCN(C(=O)c3ccccc3)CC2)Oc2ccccc21	/	/	/	/	/	46%[176 µM]
CC(=O)c1ccc(O)c(CSc2nncn2C)c1	-8%	15%	45%	?	-2%	-2%
COc1ccc(Nc2nc(C)c(C(C)=O)s2)cc1	/	/	/	/	/	45µM*
COCc1cc(C)nc(SCC(=O)NCc2ccco2)c1C#N	1%	14%	20%	1%	-29%[12.7 µM]	0%
Cc1cccc(Oc2cc(NC(=O)Cn3cnc([N+](=O)[O-])n3)cc([N+](=O)[O-])c2)c1	?	21%	-18%	?	14µM*	?
Cc1ccc(C)c(OCC(O)CN2CCC(C)CC2)c1C (centres undefined)	-23%[11.4 µM]	-17%	-38%	50µM*	?	?
Cc1ccc(C(=O)CSc2ncnc3ccccc23)o1	-4%	?	-2%	-20%	25µM*	-19%
CCOc1ccc(C2CC(=O)NC(SCC(=O)OC)=C2C#N)cc1 (centres undefined)	-11%	10%	36%	9%	71µM*	-10%
O=C(CCn1c(=O)c2cccn2c2cccnc21)N1CCN(c2cccc(Cl)c2)CC1	16µM*!	7%	-15%	-32%	?	?
O=c1[nH]c(C2CCN(Cc3ccccc3C(F)(F)F)CC2)nn1Cc1ccccc1	/	/	/	/	/	17%
Cc1ccc(C)c(C(C)NC(=S)NC2CCCCC2)c1 (centres undefined)	-8%	4%	43%	-37%	48%	45µM*
COc1ccc(Cl)cc1C(=O)NCc1ccc(-c2nc3ncccc3o2)cc1	/	/	/	/	/	12%
NS(=O)(=O)c1ccc(NC(=S)NCc2ccc3c(c2)OCO3)cc1	-12%	20µM*	3%	?	/	?
CCCOc1ccc(C(=O)CCN2CCCCC2)cc1	-13%	-26%	29%	-7%	18µM*	232%
O=C(c1ccc(-c2ccc([N+](=O)[O-])cc2Cl)o1)N1CCOCC1	-6%	40µM*	22%	-35%	45µM*	-13%
O=C(O)c1cc(N=Nc2ccc(O)c(C(=O)O)c2)ccc1O	/	-9%	/	/	-4%[12.7 µM]	/
Cc1ccc(Nc2c(-c3ccc(N4CCOCC4)cc3)nc3cnccn23)cc1	-20%	-5%	14%	?	?	0%
Cc1ccc(S(=O)(=O)NCC(c2ccc(N(C)C)cc2)N2CCc3ccccc32)cc1C (centres undefined)	7.1µM*	/	-24%	6.3µM*	5.6µM*	1%
Cc1ccc(NC(=O)/C=C/c2ccc(C)o2)c(C)c1	?	/	?	79µM*	11µM*	-9%
O=C(CSc1nc2ccccc2n1Cc1ccccc1)N/N=C/c1ccco1	-6%	?	15%	-1%	1%[59 µM]	0%
Cc1c(C(=O)N2CCCCC2)sc2nc(-c3ccc(F)cc3)cn12	/	/	/	/	/	35%
CCc1cc2c(cc3c(=O)n(CC(=O)NC4CCC(C)CC4)ncn32)s1 (centres undefined)	-14%	/	11%	1%	-5%[59 µM]	-3%
